Source: PubChem
Compounds with a hit are over-represented: about 0.77% of the library has one in this group of screens.
RE007 growth inh: less growth of the S. pombe RE007 Vpr strain | 0.21% of 360,000 active | S. pombe RE007 Vpr strain, BacTiter-Glo ATP luminescence, 24 h | Potency, µM (titrated, usually from 92.2 µM), for the others: at the top dose activity change, negative = less growth, actives largely listed as inhibitors; active means well fitted falling curve with a large enough effect; inconclusive means small, poorly fitted or top-dose-only effect; inactive means no such curve, though single readings can be large or run the other way; further: potency means the concentration at half of the fitted maximal effect; on the % scale 0 is the no-effect control and ±100 the full control effect; nearly all actives have a fitted effect of over 50% in size
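Fission yeast RE007 carrying one integrated HIV-1 vpr copy, seeded at OD 0.01 in PMG+AL medium with 23 nL pinned compound. Grown 24 h at 30 degrees; viability read by BacTiter-Glo luminescence after 5 min.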
LmPK inhibitor: blocks Leishmania mexicana pyruvate kinase activity. Q27686. purified LmPK, Kinase-Glo ATP luminescence, 1 h. Potency, µM (doses to about 57.5 µM), inactives show top-dose activity change, negative = inhibition, usual class: inhibitors. 0.37% of 290,000 active; further: potency means the concentration at half of the fitted maximal effect; on the % scale 0 is the no-effect control and ±100 the full control effect
Target sequence (Q27686 whole entry, looked up): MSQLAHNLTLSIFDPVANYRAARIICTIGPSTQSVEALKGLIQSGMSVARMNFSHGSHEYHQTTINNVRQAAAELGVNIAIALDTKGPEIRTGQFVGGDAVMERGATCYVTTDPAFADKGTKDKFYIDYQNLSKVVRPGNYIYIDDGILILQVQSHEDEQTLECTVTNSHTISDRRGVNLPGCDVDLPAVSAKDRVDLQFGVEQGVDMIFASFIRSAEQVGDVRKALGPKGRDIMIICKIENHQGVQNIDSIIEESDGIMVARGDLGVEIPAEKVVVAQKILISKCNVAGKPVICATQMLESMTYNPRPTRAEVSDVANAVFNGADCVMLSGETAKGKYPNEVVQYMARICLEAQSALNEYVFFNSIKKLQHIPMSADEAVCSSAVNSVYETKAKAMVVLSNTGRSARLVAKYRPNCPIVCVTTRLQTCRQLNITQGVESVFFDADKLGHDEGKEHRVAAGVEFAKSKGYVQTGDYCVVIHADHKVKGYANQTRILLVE
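Purified LmPK (0.1 nM) with 0.5 mM PEP and 0.1 mM ADP in imidazole buffer pH 7.2 with MgCl2/KCl, 1 h at room temperature. ATP formed was read by luciferase luminescence and normalized to no-enzyme and uninhibited controls.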
NS1 function inh: blocks influenza NS1 protein function | Potency, µM (titrated, usually from 46.1 µM), inactives show top-dose activity, positive = more growth | 0.4% of 270,000 active; calls by dose curve; further: potency means the concentration at half of the fitted maximal effect; actives are rising curves; nearly all actives have a fitted effect of over 50% in size
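Compounds were scored for reversing the slow growth caused by influenza A NS1 in S. cerevisiae, measured by optical density at 600 nm. Assay medium contained 2% galactose at pH 6.0; NS1-free yeast of the same strain were the positive control.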
TbPYK inhibitor: inhibitors of Trypanosoma brucei pyruvate kinase; Q57TT1; TbPYK enzyme, Kinase-Glo Plus ATP luminescence, 45 min; Potency, µM (series often up to 76.8 µM), inactives show at the highest dose activity, negative = inhibition, hits mostly inhibitors; 0.12% of 410,000 active; AID 624173; further: potency means the concentration at half of the fitted maximal effect; on the % scale 0 is the no-effect control and ±100 the full control effect; nearly all actives have a fitted effect of over 50% in size
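Glycolytic pyruvate kinase of T. brucei was incubated with substrate, test compound and 130 uM ADP for 45 minutes at room temperature. Luminescent Kinase-Glo Plus signal was measured after 10 minutes.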
NS1 inh valid: influenza NS1 function inhibition validation | shares compounds with NS1 function inh | influenza NS1 function cell assay, 15-point titration | 1,400 tested, under 10 active | activity change, negative = inhibition, % at 32.9 µM; calls by dose curve; further: 0% is about no effect
An asterisk follows results filed as active; ? = inconclusive; nt = no result given; ! = not active in a repeat; [ ] = dose if it differs, or a comment. Unless noted, the call rests on the fitted dose curve; in most records, active means well fitted curve in the direction sought with a large enough effect; inconclusive means small, poorly fitted or top-dose-only effect, or another doubt; inactive means no such curve, though single readings can be large; an effect the other way counts as inactive or inconclusive.

SMILES	RE007 growth inh	LmPK inhibitor	NS1 function inh	TbPYK inhibitor	NS1 inh valid
CCN1CCN(C(=O)c2cn(CCOC)c(=O)c3c2c2ccccc2n3C)CC1	-13.1%	2.6%	5.2%	3.9%	nt
Cc1ccc(N(CC(=O)NN=C2CCN(C)CC2)S(=O)(=O)c2ccccc2)c(C)c1	nt	0.0%	4.47µM*	-6.2%	27.2
O=C(O)c1ccc(N2CCCCC2)cc1O	1.0%	1.6%	6.3%	3.4%	nt
CC1(C)CCC(=O)N[C@H]1CC(=O)C[C@H]1NC(=O)CCC1(C)C	nt	nt	0.0%	nt	nt
NC(Cc1cc(O)c(O)cc1O)C(=O)O (stereo unspecified)	nt	nt	8.91µM*	nt	-13.8
Cc1ccc2oc(=O)c3cnn(CC(=O)N4CCN(c5cc(Cl)ccc5C)CC4)c3c2c1	nt	nt	nt	-0.6%	nt
CCOc1ccc(Nc2oc(-c3ccc(Cl)cc3)nc2C#N)cc1	-6.8%	-2.2%	-2.9%	0.3%	nt
COc1ccc([C@@H]2[C@@H]3C(=O)N(C(C)(C)C)C(=O)[C@@H]3[C@]3(Cc4ccccc4)C(=O)N(c4ccc(OC)cc4)C(=O)N23)cc1	-3.7%	nt	nt	1.1%	nt
O=C(Cc1cccc2ccccc12)N/N=C/c1ccc(Sc2nc3ccccc3s2)o1	1.2%	4.6%	10µM*	-5.3%	11.0
COC(=O)C1=Nc2ccccc2/C1=C\c1c(O)n(-c2ccc(Br)cc2)c(=O)[nH]c1=O	-28.5%	3.0%	10µM*	-13.9%	-35.0
Cc1csc(NC(=O)C2CCN(S(=O)(=O)c3cccs3)CC2)n1	-4.9%	2.2%	nt	0.9%	nt
Cc1nc(N2CCCC2)c2c(C(=O)Nc3cccc(Cl)c3C)c(C)oc2n1	nt	nt	nt	5.7%	nt
O=C(CSC1=NS(=O)(=O)c2cc(F)ccc2N1)Nc1ccccc1	6.3%	nt	nt	0.1%	nt
Cc1cccc(C(=O)NN2C(=O)C3C(c4ccccc4)C=CC(c4ccccc4)C3C2=O)c1 (stereo unspecified)	0.2%	2.2%	3.16µM*	3.5%	-1.2
c1cc(CNc2ccc3c(c2)OCO3)ccn1	-8.0%	-4.4%	2.0%	-21.9%	nt
COc1cccc(OCc2nc3ccccc3[nH]2)c1	0.2%	-12.2%	-115.2%	-2.3%	nt
NC(N)=NCCCC(N)C(=O)O (stereo unspecified)	nt	nt	nt	0.9%	nt
Cc1nc(C)c(-c2nnc(-c3ccc(C(C)(C)C)cc3)o2)cc1C(=O)NN	3.0%	3.8%	10µM*	-1.0%	29.0
CN1[C@@H]2CCC[C@@H]1CC(NC(=O)c1nn(C)c3ccccc13)C2 (stereo partly specified)	nt	nt	nt	3.9%	nt
CC(C)C[C@H]1C(=O)N2CCCC2[C@]2(O)O[C@](NC(=O)[C@@H]3C=C4c5cccc6[nH]c(Br)c(c56)C[C@H]4N(C)C3)(C(C)C)C(=O)N12 (stereo partly specified)	nt	nt	5.62µM*	-6.1%	?
O=C1N/C(=N/N=C/c2ccccc2)SC1(c1ccccc1)c1ccccc1	-6.1%	15.5%	14.1µM*	1.4%	2.2
CC(=O)N/C(=C\c1cccc([N+](=O)[O-])c1)C(=O)NC1CCCCC1	12.9%	-3.8%	11.2µM*	5.1%	5.4
COc1ccc(/C=N/Nc2nc(-c3cccc(S(=O)(=O)N4CCCC4)c3)cs2)cc1OC	8.7%	-1.1%	12.6µM*	-11.6%	19.0
Cc1ccc(CNC(=O)COCc2cc(-c3ccc4c(c3)OCO4)on2)cc1	nt	nt	nt	3.7%	nt
O=C(O)c1cc(-c2ccco2)nc2ccc(Br)cc12	-29.8%	2.7%	20µM*!	17.8µM*!	10.6
SMILES	RE007 growth inh	LmPK inhibitor	NS1 function inh	TbPYK inhibitor	NS1 inh valid
COc1ccc(Br)cc1C1CC(=O)N2CN(Cc3ccccc3)CSC2=C1C#N (stereo unspecified)	5.9%	7.0%	11.2µM*	?	-15.5
CNC(=O)C1CCC(Cn2c(=O)c3sccc3n(CC(=O)NCc3ccc(F)cc3)c2=O)CC1 (stereo unspecified)	nt	nt	nt	0.9%	nt
O=C(C1CCCC1)N1CCC(CC2CC(c3cccc(Br)c3)=NO2)(C(=O)NCC2CCCCC2)CC1 (stereo unspecified)	-11.9%	2.3%	22.4µM*	0.0%	-18.6
COc1ccc(NC(=O)c2cc(-c3ccco3)on2)c(OC)c1	-24.2%	0.4%	?	1.9%	-14.5
Nc1[nH]c(=O)nc2c1ncn2[C@H]1O[C@@H](CO)[C@@H](O)[C@@H]1O	nt	nt	0.0%	nt	nt
CCCCC1=CC2=C(c3ccco3)C(=O)C(C)(OC(=O)c3ccc(OC)cc3)C(=O)C2=CN1CCc1ccccn1 (stereo unspecified)	-3.0%	-2.7%[11.5 µM]	?	-12.1%	19.7
CC(C)=CCN1CCN(Cc2cn(C(C)C)c3ccccc23)CC1CCO (stereo unspecified)	1.4%	4.6%	11.2µM*	3.3%	25.6
N#C/C(=C\c1c[nH]c2ccccc12)C(=O)Nc1ncc(Cc2ccc(Cl)cc2Cl)s1	-12.0%	3.1%	11.2µM*	-2.6%	-19.4
Cc1cc(C)cc(-n2ccnc2SCC(=O)Nc2ccc3c(c2)OCO3)c1	nt	nt	nt	3.9%	nt
CCCn1c(SCC(=O)NCCc2ccccc2)nnc1-c1cccnc1	11.6%	-3.0%	-11.0%	-1.2%	nt
Cc1ccc(-n2nc(C)c3c(C)cc(=O)n(CC(=O)NCc4ccc(OC(C)C)cc4)c32)cc1	nt	nt	nt	2.8%	nt
c1ccc(-c2nnc(CN3CCCc4ccccc43)o2)cc1	-13.6%	-0.1%	?	0.5%	?
O=C(N/N=C/c1c[nH]c2ccccc12)c1cc(-c2ccc3ccccc3c2)n[nH]1	3.6%	0.2%	?	-8.4%	-2.9
CCCn1c(SCC(=O)NNC(=O)c2ccccc2)nnc1-c1cccnc1	7.9%	6.3%	?	-0.7%	1.7
Cc1cccc(OCC(=O)NCCN2CCOCC2)c1	-8.9%	-2.3%	1.78µM*	-17.0%	-2.5
c1cnc2cc3c(cc2n1)[C@@H]1CNC[C@@H]3C1	nt	nt	nt	-3.4%	nt
CC(C)[C@@]1(NC(=O)[C@@H]2C[C@@H]3c4cccc5[nH]cc(c45)C[C@H]3N(C)C2)O[C@@]2(O)C3CCCN3C(=O)[C@H](Cc3ccccc3)N2C1=O (stereo partly specified)	nt	nt	5.62µM*	nt	?
Cc1ccc(NC(=O)CC2SC(=O)NC2=O)cc1 (stereo unspecified)	-1.1%	-0.3%	6.31µM*	-0.3%	-5.9
COc1ccc(Nc2nnc(SCC(=O)c3cc(C)n(CC4CCCO4)c3C)s2)cc1 (stereo unspecified)	?	0.9%	?	-9.3%	3.0
CC1(c2ccc(OCC#N)cc2)C=C(c2ccc(OCC#N)cc2)n2nc(C(F)(F)F)nc2N1 (stereo unspecified)	31.4%	0.4%	10µM*	1.5%	?
CCC(C)NC(=O)COC(=O)Cc1sc(N)nc1-c1ccc(C)cc1 (stereo unspecified)	20.9%	1.5%	1.12µM*	-22.1%	8.2
CCOC(=O)C1=C(C)N(CCCCCC(=O)O)C(=O)NC1c1ccccc1Cl (stereo unspecified)	0.0%	4.8%	?	1.6%	13.7
CC1C/C(=N\NC(=S)NCc2ccccc2)CC(C)(C)C1 (stereo unspecified)	-5.8%	11.1%	?	-17.9%	?
Oc1ccc(N=Nc2c(O)ccc3ccccc23)cc1	?	-17.8%	-35.7%	-5.4%	nt
